Measurements published in PubChem BioAssay (NCI).
The panel holds about 83,000 compounds, 20% with a hit somewhere; the sample as a whole holds those more often.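 In brief: 96-well plates, 48 h treatment, single concentration, percent growth endpoint.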 Unmarked numbers belong to inactive results. Calls of active or inactive are those of the source. The calls were made as follows: active = growth percent below 10; inactive = the rest.

How the values were obtained:
Test in all cases: NCI-60 one-dose screen, 48 h (100 = growth as untreated, 0 = no growth, -100 = all killed)
Details in all cases: 10 µM unless noted
[1] = test system: T-47D breast
[2] = test system: BT-549 breast
[3] = test system: MDA-MB-435 melanoma
[4] = test system: SW-620 colon
[5] = test system: MCF7 breast
[6] = test system: HCT-116 colon
[7] = test system: HCC-2998 colon
[8] = test system: KM12 colon

Structure (SMILES) | growth [1] | growth [2] | growth [3] | growth [4] | growth [5] | growth [6] | growth [7] | growth [8]
C#Cc1nc2ccccc2c(=O)[nH]1 | -30.6% (active) | -61.2% (active) | -58.2% (active) | -63.7% (active) | -25% (active) | -64.2% (active) | -41.1% (active) | -65.7% (active)
CN1CCOCCOCCOc2ccccc2NC(=O)c2nc(cnc2N)-c2ccc(cc2)S1(=O)=O | 80.1% | 48.1% | 58.3% | 48.7% | 31.1% | 29.1% | 32.2% | 33.3%
Cc1cc2cc3cc(C)c(N(C)C)cc3nc2cc1N(C)C | 7.76% (active) | -11.6% (active) | 29.1% | 17.7% | 13.5% | 13.7% | 23.7% | 3.92% (active)
CCN(CC)CCC(=O)c1ccc(OC)c2ccccc12 | 29.1% | 79.6% | 102% | 93% | 11.9% | 88.4% | 90.8% | 81.8%
C=C1CC[C@@H]2[C@](C)(COC(C)=O)[C@H](OC(C)=O)CC[C@@]2(C)[C@@H]1CC(Nc1ccc(S(=O)(=O)Nc2nc(C)cc(C)n2)cc1)C1=CCOC1=O (stereo partly specified) | 68.8% |  | 67% | 40% | 40.3% | 39.2% | 100% | 64.7%
COc1ccc(C(=O)c2sc3nc(-c4ccccc4OC)ccc3c2N)cc1OC | 26.4% | 20.9% | 31.7% | 73.6% | 62.1% | 39.3% |  | 46.1%
C=C1CCC2C3(C)COC(c4ccccc4Br)OC3CCC2(C)C1C/C=C1/C(=O)OCC1OC(C)=O (stereo unspecified) | -68.9% (active) |  | -38.6% (active) | -73.1% (active) | -68.9% (active) | -91% (active) | 55.4% | -56.7% (active)
CC(=O)Oc1ccc(Nc2c3ccccc3nc3ccccc23)cc1 | 7.4% (active) | 55.2% | 8.19% (active) | 3.73% (active) | 3.91% (active) | 14% |  | 18.1%
CCCCCCCCCCCCCCCCCCSC1=CC(=O)C(OC)=C(OC)C1=O | 87.9% | 111% | 68.2% | 81.5% | 96.8% | 97.9% |  | 94.4%
COc1c(Cl)cc(Cl)cc1Cl | 104% |  | 115% | 91.8% | 111% | 109% | 118% | 109%
CS(=O)(=O)c1ccc(-c2cnc3ccc(-c4cccc(S(C)(=O)=O)c4)nn23)cc1 | 18.7% |  | 49.6% | 75.6% | 18.4% | 34% | 55.4% | 47.1%
CSc1nc(NCCO)c(C#N)c(-c2cccc(N)c2)n1 | 87.8% |  | 105% | 103% | 94.7% | 98.9% | 109% | 99.4%
NC(N)=Nc1ccc(S(=O)(=O)O)cc1 | 114% | 119% | 106% | 103% | 102% | 107% |  | 116%
Nc1ccc(N2CCOCC2)cc1 | 88.1% | 82.1% |  | 111% | 88.8% | 98% | 96.9% | 115%
CCN(CC)CCCCNc1ccc(NCCCCN(CC)CC)c2c1C(=O)c1ccccc1C2=O | 122% | 95.6% | 56% | -7.96% (active) | 79.1% | -58.4% (active) |  | 26.9%
COc1ccc2nc3cc(Cl)ccc3c(N3CCN(c4nccc(Nc5ccccc5)n4)CC3)c2c1 | 23.3% |  | 62% | 59.7% | 24.3% | 16.3% | 87.6% | 63.1%
COc1c(C2CC(=O)Nc3c2cnn3Cc2ccco2)cc2c(c1OC)OCO2 (stereo unspecified) | 55.6% | 8.74% (active) | -58.4% (active) | 23% | 12.8% | 12.8% |  | 16.8%
CC/C=C\C[C@H](O)C/C=C1/C(=O)C=C[C@@H]1C/C=C\CCCC(N)=O | 1.28% (active) |  | 23.5% | 5.37% (active) | 7.66% (active) | -69% (active) | -73.6% (active) | -38.7% (active)

Structure (SMILES) | growth [1] | growth [2] | growth [3] | growth [4] | growth [5] | growth [6] | growth [7] | growth [8]
COc1ccc2nc3cc(Cl)ccc3c(N3CCN(c4nccc(Nc5ccc(Cl)cc5)n4)CC3)c2c1 | 32.2% |  | 78.7% | 73.7% | 41.6% | 12% | 92.3% | 62.3%
CC[C@@H](C)OC(=O)c1nn(C(C)=O)c2ccccc12 | 103% |  | 103% | 107% | 83.6% | 104% | 96.4% | 103%
COc1ccc(/C=N\NC(=O)c2ccncc2)cc1O | 87.3% |  | 98.5% | 107% | 95.7% | 94.1% | 101% | 94.2%
CCCCCCCCSC1=CC(=O)C(OC)=C(OC)C1=O | -76.6% (active) | 68.8% | 7.62% (active) | -60.5% (active) | 13.1% | -49.9% (active) |  | 29.5%
Cc1ccn2c(-c3csc(Nc4cccc(O)c4)n3)c(C)nc2c1 | 34% | 25% | -34.6% (active) | 33.4% | 6.08% (active) | 27.6% |  | 29.9%
O=[N+]([O-])c1cccc(-c2nc3sccn3c2-c2ccnc(NCCNS(=O)(=O)c3ccc(C(F)(F)F)cc3)n2)c1 | -3.01% (active) |  | 20.7% | 69.8% | 21.9% | 35.6% | 65.2% | 22.5%
CCN(CC)CCC(=O)Nc1ccc(Cn2nnc3c2C(=O)c2nnn(Cc4ccc(NC(=O)CCN(CC)CC)cc4)c2C3=O)cc1 | -58% (active) |  | -80.1% (active) | -9.46% (active) | -60.2% (active) | -87.9% (active) | -47.2% (active) | -6.54% (active)
CS(=O)(=O)c1c(Nc2ccccc2)n[nH]c1N | 104% | 89.1% | 107% | 112% | 101% | 103% |  | 118%
COc1ccc(C(=O)/C=C/c2cc3ccccc3[nH]c2=O)cc1 | 33.8% | 21.3% | 29.9% | -21% (active) | 15% | 8.02% (active) |  | -32% (active)
COC(/C=C/c1ccc([N+](=O)[O-])cc1)OC | 52% | 118% | 96.8% | 85.2% | 77.2% | 27.3% |  | 110%
COc1cc(C2CC(=O)Nc3c2cnn3Cc2ccco2)cc2c1OCCO2 (stereo unspecified) | 88.8% | 87.7% | 4.28% (active) | 56.6% | 54.1% | 72.5% |  | 48.4%
O=C1c2cc3c(cc2-c2c1c1cc(Cl)c(Cl)cc1c(=O)n2C[C@H](O)CO)OCO3 | -20.2% (active) |  | -24.8% (active) | 12.7% | -0.37% (active) | -25.4% (active) | -5.57% (active) | -21% (active)
CCOC(=O)CC(=O)c1c(C)cc(C)cc1C | 121% | 93.5% | 98.6% | 103% | 97.5% | 91.2% |  | 95.5%
CC1=C(NCCN2CCCC2)C(=O)c2c(OCc3ccc(C(F)(F)F)cc3)cccc2C1=O | 73.6% |  | 70.9% | 83.5% | 59.9% | 33.9% | 107% | 85%
O=C(O)c1ccc(=O)[nH]n1 | 105% | 106% | 112% | 102% | 97.2% | 106% |  | 123%
O=C(Nc1ccc(Oc2ccc(F)cc2)c(Cl)c1)c1cccnc1 | 70.6% |  | 41.5% | 92.7% | 76.7% | 88.2% | 91.2% | 76.4%
O=C1C[C@H](N2C(=O)c3ccccc3S2(=O)=O)C2CO[C@@H]1O2 | 54.1% |  | 95.7% | 56.1% | 23.1% | 42.7% | 99.3% | 102%
COc1cc(-c2c3sc(=O)[nH]c3nc3c2c(=O)[nH]n3C(C)C)cc2c1OCO2 | 105% | 105% | 104% | 104% | 91.7% | 106% |  | 101%
